# ± gives the standard deviation.
# Test system: MILI (PIWIL2) piRISC loaded with piRNA #1 (26 nt)
# Assay: pre-steady-state target cleavage rate (min^-1); guide: piRNA #1 5'p-UGAGGUAGUAGGUUGUAUAGUAUCCA; MIWI and MILI are mouse PIWI proteins and EfPiwi is from a freshwater sponge; tags in brackets are library labels; higher = faster piRNA-guided slicing of the target
# Conditions: auxiliary factor: 500 nM mouse GTSF1
# Description: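 Cleave-'n-Seq: a library of target RNAs (target site embedded in constant flanks, ACAGCATTCCGCGTTAGTGATATCCG... 5' flank; DNA-blocked outside the site) at 0.1 nM was incubated with 1 nM active mouse MILI or MIWI piRISC (synthetic 5'-monophosphorylated piRNA guide) with or without 500 nM mouse GTSF1 at 33 °C for 1 min to 16 h. Uncleaved targets were sequenced and normalised to non-target controls, and the pooled three trials were fitted to a burst-and-steady-state model to give the pre-steady-state cleavage rate (min^-1; k3 is constrained to at most 1e-4). Sequence is the target site only; target names encode pairing extent (gX:gY) and contiguous / 1-mismatch / 2-mismatch / bulge geometry. Fits with R² ≤ 0 are excluded.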
row,Sequence,pre-steady-state target cleavage rate
1,GGAGACCUAACAAUACAACGUACUACCUCA,0.00908 ± 0.0045
2,GGAGACCUUACUAAACAACCUACUACCUGA,0.0914 ± 0.017
3,GGAGACCUAUGAUAACAACCUAAUACCUCA,0.00414 ± 0.0023
4,GGAGACCUUACAAUACAACCUUCUACCUCA,0.00687 ± 0.0029
5,GGAGUGGAUACUAUACUACCUACAACCUCA,0.117 ± 0.0096
6,GGAGACCUAACUAUAGAACCUACUACCUCA,0.131 ± 0.021
7,GGAGACCUAUGUAUACAUCCUACUACGUCA,0.0275 ± 0.0061
8,GGAGUGGAUACUAUACAACCUACUAUCCUCA,0.05 ± 0.0077
9,GGAGACCUUAUUAUACAACCUACUACCUCA,0.14 ± 0.011
10,GGAGACCUAUGUUUACAACCUACUUCCUCA,0.0114 ± 0.0056
11,GGAGACCUAACUAUACAUCCUACUACGUCA,0.173 ± 0.052
12,GGAGUGGAUACUAUAGCAACCUACUACCUCA,0.188 ± 0.009
13,GGAGACCUAUGUAUACAACCUACCACCUCA,0.0347 ± 0.0083
14,GGAGAGGAUACUUUAGAACCUACUACCUCA,0.153 ± 0.0078
15,GGAGUGGAUACUUACAACCUACUACCUCA,0.141 ± 0.012
16,GGAGACCUAUGUAAACAACCUACUACGUCA,0.00279 ± 0.0027
17,GGAGACCUAUGUUUACUACCUACUACCUCA,0.00553 ± 0.0021
18,GGAGACCUAUGUAUACAACCUAACUACCUCA,0.00595 ± 0.0023
19,GGAGAGGUUACUAUACAACCUACUUCCUCA,0.00348 ± 0.0029
20,GGAGACCUAUGUAACAACCUACUACCUCA,0.0402 ± 0.0057

row,Sequence,pre-steady-state target cleavage rate
1,GGAGACCUAUGAUUACAAGCUUCUACCUCA,0.00347 ± 0.0023
2,GGAGACCACACUAUACAACCUACUACCUCA,0.221 ± 0.042
3,GGAGUGGAUACUCUACAACCUACUACCUCA,0.194 ± 0.011
4,GGAGACCUUACUAUACUACCUACUACCUGA,0.105 ± 0.014
5,GGAGUGGAUACUAAUCAACCUACUACCUCA,0.144 ± 0.01
6,GGAGAGGAAACUAUACAACCUACUAGCUCA,0.0535 ± 0.019
7,GGAGACGUUACUAUACAAGCUACUACCUCA,0.216 ± 0.017
8,GGAGACGAUACUAUACAACCUACUCACCUCA,0.122 ± 0.019
9,GGAGACCAUACUAUUCAACCUACAACCUCA,0.185 ± 0.021
10,GGAGACCAUACUAUACAACCUACUACGUCA,0.116 ± 0.017
11,GGAGUGGAUACUAUACAACCUACUACCUA,0.103 ± 0.014
12,GGAGACCUAACUAUACAAUCUACUACCUCA,0.0713 ± 0.012
13,GGAGACCUUACUAUACUACCUACUACGUCA,0.0704 ± 0.01
14,GGAGACGAUCUAUACAACCUACUACCUCA,0.174 ± 0.013
15,GGAGAGGAUACUAUACAACCUACUACGUGA,0.0154 ± 0.004
16,GGAGACCUAUGAAUACAACCUACUACCUCG [g2:g18:cont:t1G],0.0085 ± 0.002
17,GGAGACCUAACUAUACUACCUACUACGUCA,0.0596 ± 0.018
18,GGAGACCUUACUAUACACCUACUACCUCA,0.00774 ± 0.0034
19,GGAGACGAUACUAUAGAACCUACUACCUGA,0.0908 ± 0.021
20,GGAGUGGAUACUAUACAAGGAACUACCUCA,0.00353 ± 0.0018
